In PubChem BioAssay AID463165 (Johns Hopkins Ion Channel Center, 2010) one finds B-score data, which are given here for 110 compounds.

The campaign covered roughly 310,000 compounds. About 1,400 (0.45%) were called active.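 Rule for the calls: active = B-score, a plate-corrected calcium signal, over three deviations above library mean, with baseline fluorescence within five deviations of library mean; inactive = the rest.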 The list comes from a sample in which actives are over-represented; it also holds similar structures and randomly drawn compounds.

Regulator of G-protein signaling 4 (Homo sapiens), sequence (P49798 whole entry, looked up): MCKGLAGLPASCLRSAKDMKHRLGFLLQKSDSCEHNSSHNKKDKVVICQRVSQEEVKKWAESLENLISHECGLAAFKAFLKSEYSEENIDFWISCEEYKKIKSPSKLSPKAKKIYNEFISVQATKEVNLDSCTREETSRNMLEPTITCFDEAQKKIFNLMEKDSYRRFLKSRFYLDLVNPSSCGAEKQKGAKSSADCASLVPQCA

The assay addresses Regulator of G-protein signaling 4 (Homo sapiens) (UniProt P49798). Description: RGS4 inhibitors, primary screen, cell-based, HEK293 M3R inducible RGS4, calcium flux (AID 463165).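 For B-score: B-score is computed from the integrated fluorescence ratio over baseline after carbachol; higher B-score means a larger calcium signal and so more RGS4 inhibition.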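 Note: RGS4 expression induced by doxycycline in cells with stable M3 receptor.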 Conditions: Fluo-4 calcium flux, at 10 µM, triggered by carbachol at its EC20; stronger effect = higher value.
Turning to `O=C(NCc1ccc(F)cc1)C1CCC(CNc2c(N3CCOCC3)c(=O)c2=O)CC1` (stereo not given), the B-score entry was “inactive”.

With `CC(=O)c1ccc2c(c1)c1ccccc1n2CC(C)C`, the B-score entry is “inactive”.

Turning to `CC(=O)NCC(O)c1ccc([N+](=O)[O-])cc1` (stereo not given), the B-score entry is “inactive”.

For `Cc1ccc(NC(=O)OCc2cncs2)cc1`, the B-score entry was “inactive”.

Take `CCc1nn(CCCC(=O)NCc2ccc(C)cc2)c(=O)c2cc3occc3n12`: the B-score result was “inactive”.

With `CCCCOc1ccc(C(=O)N/C(=C/C=C/c2ccccc2)C(=O)N2CCOCC2)cc1`, the B-score entry was “inactive”.

Turning to `CCOCCCNC(=O)c1cc2c(=O)n3ccccc3nc2s1`, the B-score entry is “inactive”.

As to `Cc1ccc(Nc2nc(N3CCOCC3)nc(N3CCOCC3)n2)cc1Cl`, the B-score result is “inactive”.

For the compound `Clc1ccc(CN2CCN(/N=C/c3cccnc3)CC2)cc1`, the B-score entry was “inactive”.

Regarding `COc1cc(/C=C2/C(=O)ON=C2C)ccc1OCc1ccccc1F`, the B-score entry is “inactive”.

Regarding `COc1ccc(N2CCN(C(=O)COC(=O)c3cccc(S(=O)(=O)Nc4ccccc4OC)c3)CC2)cc1`, the B-score result is “inactive”.

For `CC(=O)Nc1ccc(Nc2c([N+](=O)[O-])cc(S(C)(=O)=O)cc2[N+](=O)[O-])cc1`, the B-score result is “inactive”.

As to `COc1ccccc1-n1c(-c2cc(-c3ccco3)[nH]n2)n[nH]c1=S`, the B-score result was “inactive”.

As to `CCOc1ccc(OCC)c(NC(=O)CCS(=O)(=O)c2ccc(C)cc2)c1`, the B-score entry is “inactive”.

Consider `O=C1NC(c2cccc(Cl)c2)Nc2ccccc21` (stereo not given), for which the B-score result was “inactive”.

Regarding `COc1cc(/C=C2/C(=O)NN(c3cccc(Cl)c3)C2=O)cc(Br)c1O`, the B-score is 5.61 (active).

For the compound `COC(=O)/C=C(\Oc1ccccc1)C1(O)CCCCC1`, the B-score entry is “inactive”.

On to `CN=C(NC#N)NCCSCc1nc[nH]c1C`, for which the B-score result is “inactive”.

For the compound `Cc1cccc(N2C(=O)c3ccc(C(=O)Nc4cccc(C(=O)O)c4)cc3C2=O)c1`, the B-score entry was “inactive”.

Take `CC(=O)C1C(c2cccc(Oc3ccccc3)c2)NC(=O)NC1(O)C(F)(F)F` (stereo not given): the B-score result was “inactive”.

Take `Cc1noc(C)c1S(=O)(=O)Nc1cc(C(F)(F)F)ccc1N1CCOCC1`: the B-score result was “inactive”.

On to `Cn1c(N2CCOCC2)c(C=O)c2ccccc21`, for which the B-score result was “inactive”.

For `COc1cc(/C=C2/C(=O)NN(c3ccc(F)cc3)C2=O)cc([N+](=O)[O-])c1O`, the B-score entry is “inactive”.

On to `COc1cccc(Nc2nc(N)c([N+](=O)[O-])c(NCc3ccco3)n2)c1`, for which the B-score entry is “inactive”.

As for `S=c1[nH]nc(-c2cccs2)n1/N=C/c1cccs1`, the B-score entry was “inactive”.

Consider `CCOc1ccc(/C=N/NC(=O)C(C)Sc2ccccn2)cc1OCC` (stereo not given), for which the B-score result is “inactive”.

For `Oc1ccccc1/C=N/n1c(-c2cccs2)n[nH]c1=S`, the B-score result was “inactive”.

In the case of `COc1ccc(-c2csc(NC(=O)COC(=O)c3ccc(Br)o3)n2)cc1`, the B-score entry was “inactive”.

With `CCC(c1nnnn1Cc1ccco1)N(Cc1cc2cc(OC)ccc2[nH]c1=O)C1CCCCC1` (stereo not given), the B-score is 16.8 (active).

In the case of `CCc1nnc(NS(=O)(=O)c2ccc(NS(=O)(=O)c3ccccc3)cc2)s1`, the B-score entry was “inactive”.

As for `Cc1ccc(/C=C2\CCn3c2nc2cc(C(=O)O)ccc2c3=O)c(C)c1`, the B-score was 6.23 (active).

For the compound `O=C(O)C1C2C=CC(C2)C1C(=O)NCc1ccccc1` (stereo not given), the B-score entry was “inactive”.

For the compound `NS(=O)(=O)c1ccc(CCNC(=O)c2ccc([N+](=O)[O-])cc2[N+](=O)[O-])cc1`, the B-score entry was “inactive”.

For the compound `CC(C)(C)Oc1ccccc1Nc1nc(NCCO)nc(N2CCCC2)n1`, the B-score result is “inactive”.

As for `Cc1cc(-c2n[nH]c(=S)n2/N=C/C(Br)=C/c2ccccc2)n[nH]1`, the B-score is 7.31 (active).

In the case of `COc1ccc(CC(NC(C)=O)C(=O)NC2CCN(C(=O)Nc3ccc(C#N)cc3)CC2)cc1OC` (stereo not given), the B-score entry is “inactive”.

`CNc1nccc(-c2ccc(Cl)cc2)c1C#N`: the B-score result is “inactive”.

On to `CS/C(=C\[N+](=O)[O-])Nc1ccc(C)cc1`, for which the B-score entry was “inactive”.

As for `COc1cc2c(cc1O)C(SC)=NC(C)(C)C2`, the B-score is 15.1 (active).

Consider `CC(C)(CNC(=O)c1cc(=O)[nH]c2ccccc12)N1CCOCC1`, for which the B-score entry is “inactive”.

Consider `Cc1nn2c(=O)cc(COC(=O)c3ccc(NC(=O)C(C)(C)C)cc3)nc2s1`, for which the B-score is 17.9 (active).

Regarding `O=C1Nc2ccc(Br)cc2/C1=N/N=C/C1=C(N2CCOCC2)C(=C\c2ccccc2)/CC1`, the B-score is 13.1 (active).

In the case of `Cc1ccc(-n2[nH]c(C)c(/C=N/NC(=O)c3cccc([N+](=O)[O-])c3)c2=O)cc1C`, the B-score result was “inactive”.

With `O=C1NN(c2ccccc2)C(=O)/C1=C/c1ccc(-c2cccc(C(=O)O)c2)o1`, the B-score result was “inactive”.

Regarding `Cc1c(NC(=O)c2cc(-c3ccc(Br)cc3)on2)c(=O)n(-c2ccccc2)n1C`, the B-score result is “inactive”.

For the compound `O=C(O)CCC(=O)N(Cc1ccccc1)Cc1ccccc1`, the B-score result is “inactive”.

As for `COc1ccc(Nc2ccc([N+](=O)[O-])cn2)cn1`, the B-score entry was “inactive”.

Turning to `C#CCOc1ccc(/C=C2/C(=O)NN(c3ccccc3)C2=O)cc1OC`, the B-score was 7.25 (active).

With `CC(=O)Nc1ccc(S(=O)(=O)Nc2nc(-c3ccc(C(C)(C)C)cc3)cs2)cc1`, the B-score was 5.98 (active).

As for `COCCn1c(SCC(=O)c2[nH]c(C)c(C(C)=O)c2C)nc2ccccc2c1=O`, the B-score result was “inactive”.

For `Oc1c(Cl)cc(Cl)cc1/C=N/c1ncn[nH]1`, the B-score result was “inactive”.

On to `O=C(OCc1cc(Cl)ccc1OC(F)F)c1cccnc1`, for which the B-score result is “inactive”.

Take `CC1(C)Cc2c(C#N)c(SCc3nc4ccccc4[nH]3)nc(N3CCOCC3)c2CO1`: the B-score entry was “inactive”.

As to `CC(=O)Nc1cccc(-c2nc3ccccc3s2)c1C`, the B-score result is “inactive”.

For `O=C1N/C(=N\N=C\c2ccco2)SC1Cc1ccc(F)cc1` (stereo not given), the B-score entry was “inactive”.

In the case of `Cc1cc(C)nc(S/C=C/C(=O)c2ccccc2)n1`, the B-score was 10.7 (active).

On to `Cc1nc2ccccc2c(=O)n1-c1ccc(NS(=O)(=O)c2ccc(F)cc2F)cc1`, for which the B-score entry was “inactive”.

`C[C@H](NC(=O)c1nc[nH]c1C(=O)NCC(=O)OC(C)(C)C)c1ccccc1`: the B-score was 5.48 (active).

Turning to `O=C(Nc1ccccc1)C1CCN(C(=O)c2ccc(Br)cc2)CC1`, the B-score result was “inactive”.

In the case of `O=C(O)c1ccc2c(=O)n3c(nc2c1)/C(=C/c1ccc(OC(F)F)cc1OC(F)F)CC3`, the B-score entry was “inactive”.

Turning to `CCCCCN(C(=O)CCC(=O)OCC(=O)NC1CCC(C)CC1)c1c(N)n(CCCC)c(=O)[nH]c1=O` (stereo not given), the B-score result is “inactive”.

For `CN(C)c1ccc(CNC2C3CC4CC(C3)CC2C4)cc1` (stereo not given), the B-score entry is “inactive”.

With `O=C1c2ccccc2NC(c2ccc(-c3cccc(Cl)c3)o2)N1O` (stereo not given), the B-score is 8.05 (active).

Take `CC(C)=CCCC1(C)C=Cc2c(ccc3c2[nH]c2cc(O)c(C)cc23)O1` (stereo not given): the B-score entry is “inactive”.

Turning to `Nc1nc(NCC2CCCO2)nc(Nc2ccccc2F)c1[N+](=O)[O-]` (stereo not given), the B-score entry was “inactive”.

In the case of `O=C(OCc1ccc([N+](=O)[O-])cc1)C1CC(=O)N(Cc2ccccc2Cl)C1` (stereo not given), the B-score entry was “inactive”.

In the case of `O=C(CN1C(=O)COc2ccc(Cl)cc21)N1CCOCC1`, the B-score entry is “inactive”.

On to `COc1cc(/C=N/NC(=O)c2cccnc2)ccc1OC(=O)c1cccc(Br)c1`, for which the B-score result is “inactive”.

Take `CCCN(CCC)S(=O)(=O)c1ccc(C(=O)N2CC3CCC(CC3)C2)cc1`: the B-score entry is “inactive”.

With `N#C/C(=C\C1=C(N2CCOCC2)C(=C\c2ccccc2)/CC1)C(=O)Nc1ccccc1F`, the B-score entry was “inactive”.

In the case of `C(=N\N1CCN(c2ccccn2)CC1)/C1=C(N2CCOCC2)C(=C/c2ccccc2)/CC1`, the B-score result was “inactive”.

In the case of `O=C(O)C(c1ccccc1)N1C(=O)/C(=C\c2ccc(-c3cccc(Cl)c3)o2)SC1=S` (stereo not given), the B-score is 10.3 (active).

On to `COc1cc2c(cc1OC)C(/C=C/c1ccco1)=NCC2`, for which the B-score result was “inactive”.

For the compound `Oc1ccc(Br)cc1/C=N/Nc1ccccn1`, the B-score result was “inactive”.

`C=CCSc1nc(N)cc(=O)[nH]1`: the B-score entry is “inactive”.

With `CCC1(C(=O)c2ccccc2)C(c2cccc([N+](=O)[O-])c2)C1(C(=O)OC)C(=O)OC` (stereo not given), the B-score entry is “inactive”.

In the case of `CC1CCCCC1NC(=O)c1cc(=O)[nH]c2ccccc12` (stereo not given), the B-score result is “inactive”.

Regarding `CCOc1ccc(NC(=S)NC(=O)/C=C/c2ccc(OC)cc2)c([N+](=O)[O-])c1`, the B-score entry was “inactive”.

Regarding `O=S(=O)(Cc1cc(Sc2ccccc2)nc(-c2ccccc2)n1)c1ccccc1`, the B-score entry was “inactive”.

Regarding `O=C(O)CCCCCCCCc1cn(CN2C(=O)c3ccccc3C2=O)nn1`, the B-score entry is “inactive”.

With `O=C(Nc1ccccc1Cl)c1ccccc1S(=O)(=O)c1ccccc1[N+](=O)[O-]`, the B-score entry is “inactive”.

For the compound `CCc1ccc2oc(-c3ccc(N)cc3)nc2c1`, the B-score is 10.6 (active).

Consider `O=C(CNC(=O)[C@@H]1Cc2ccccc2CN1)NC1CCCCC1`, for which the B-score entry is “inactive”.

For the compound `CCCc1nn(C)c2c(=O)[nH]c(-c3cc(S(N)(=O)=O)ccc3OCC)nc12`, the B-score result was “inactive”.

Turning to `Cc1nn(Cc2ccccc2)c2c1C(c1ccccc1)C(C#N)=C(N)O2` (stereo not given), the B-score result was “inactive”.

With `COC(=O)c1ccc(Nc2ncnc3sccc23)cc1`, the B-score entry is “inactive”.

Take `Nc1nc(Nc2ccccc2F)nc(NC2CCCCC2)c1[N+](=O)[O-]`: the B-score entry is “inactive”.

For the compound `CC(C)c1cc(C(=O)N/N=C/C(Br)=C/c2ccccc2)n[nH]1`, the B-score entry is “inactive”.

Take `Cc1cccc(OCCCC(=O)Nc2ccc(S(=O)(=O)N3CCCC3)cc2)c1`: the B-score entry is “inactive”.

As for `Nc1cccc(-c2cc(-c3ccccc3)nc(-c3cccc(N)c3)n2)c1`, the B-score is 5.75 (active).

For the compound `COc1ccc(C(C[N+](=O)[O-])n2nc(C)cc2C)cc1` (stereo not given), the B-score was 5.35 (active).

`C=CCNC(=O)CCCC(=O)NCC=C`: the B-score entry was “inactive”.

As to `O=C(Cn1ccc2cc(S(=O)(=O)N3CCCC3)ccc21)NCc1ccccc1`, the B-score entry is “inactive”.

With `COc1ccc(-c2nc3cc([N+](=O)[O-])ccc3o2)cc1OC`, the B-score entry is “inactive”.

With `O=C(c1n[nH]c2c1CCC2)N1CCCC(Nc2cccc(F)c2)C1` (stereo not given), the B-score result is “inactive”.

As for `C[C@H](NC(=O)c1nc[nH]c1C(=O)NCC(=O)OC(C)(C)C)C(=O)OCc1ccccc1`, the B-score result is “inactive”.

On to `COC(=O)c1c(C(=O)OC)c2n(c1C)CCS2`, for which the B-score entry was “inactive”.

Turning to `S=c1[nH]nc(-c2cc(-c3ccccc3)n[nH]2)n1/N=C/c1c2ccccc2cc2ccccc12`, the B-score entry was “inactive”.

As for `Cc1ccc(Sc2cc(N3CCOCC3)nc(-c3ccccc3)n2)cc1`, the B-score was 8.43 (active).

`C=CCNc1nc(N)c([N+](=O)[O-])c(NC2CCCCC2)n1`: the B-score is 7.68 (active).

Take `O=C(Nc1cccc(Cl)c1)OCc1ccccn1`: the B-score entry was “inactive”.

`Cn1c(-c2ccco2)nc2cc3ccccc3cc21`: the B-score is 8.29 (active).

`Cc1ccc(C)c2c1cc(C)c1nnc(SCC(=O)Nc3cccc(C(=O)O)c3)n12`: the B-score entry is “inactive”.

Regarding `Brc1ccc(-c2csc(N/N=C/c3ccc4c(c3)OCO4)n2)cc1`, the B-score entry is “inactive”.

Take `C=C(C)C(=O)O[C@H]1C/C(C)=C\C(=O)/C=C(\C)[C@H](O)[C@@H]2OC(=O)C(=C)[C@@H]21`: the B-score was 5.6 (active).

In the case of `CCCCC1S/C(=N/N=C/c2cccs2)NC1=O` (stereo not given), the B-score was 6.28 (active).

For `CC(Oc1ccccc1)C(=O)Nc1c2c(nn1-c1ccccc1)CS(=O)C2` (stereo not given), the B-score result was “inactive”.

Regarding `Cc1ccsc1/C=N/n1c(=S)[nH]nc(C)c1=O`, the B-score was 5.78 (active).

Regarding `FC(F)(F)c1ccc(-n2cn[nH]c2=S)cc1`, the B-score result was “inactive”.

With `COCCc1nn2c(=O)cc(COC(=O)c3cc(OC)c(OC)c(OC)c3)nc2s1`, the B-score result is “inactive”.
